Conditions in all cases: mRNA level, 48 h; actives raise or lower the signal
Read-out in test [1]: ABC Transporter (ABCB11), ABCB11 (gene 8647)
As to the kind of experiment: LTEA_HepaRG_ABCB11: Life Technologies and Expression Analysis (LTEA) Assay for ABC Transporter (ABCB11) using HepaRG (AID 2283463). Summed up:
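ABCB11 transcript levels are read by Fluidigm TaqMan qRT-PCR after 48 h chemical treatment of human HepaRG cells. Concentrations span 100 uM downward in half-log steps with 0.5% DMSO; gain or loss is fitted against DMSO controls.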

Read-out in test [2]: ABC Transporter (ABCC2), ABCC2 (gene 1244)
As to the kind of experiment: LTEA_HepaRG_ABCC2: Life Technologies and Expression Analysis (LTEA) Assay for ABC Transporter (ABCC2) using HepaRG (AID 2283464). Summed up: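 qRT-PCR (TaqMan, Fluidigm array) read-out of ABCC2 mRNA, normalized to three housekeeping genes. Differentiated HepaRG cells were treated 48 h in serum-free induction medium with 8-point half-log series from 100 uM in 0.5% DMSO; curves fitted bidirectionally relative to DMSO.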

Read-out in test [3]: Broad substrate specificity ATP-binding cassette transporter ABCG2 (Homo sapiens) (UniProt Q9UNQ0)
The test is described as follows: LTEA_HepaRG_ABCG2: Life Technologies and Expression Analysis (LTEA) Assay for ABC Transporter (ABCG2) using HepaRG (AID 2283465). Summed up:
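Read-out is ABCG2 mRNA induction or loss quantified by qRT-PCR after 48 h chemical treatment of human HepaRG cells, normalized to three housekeeping genes. Concentrations reached 100 uM top in half-log steps; fitting was bidirectional against 0.5% DMSO.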

Read-out in test [4]: ATP-citrate lyase (ACLY), ACLY (gene 47)
As to the kind of experiment: LTEA_HepaRG_ACLY: Life Technologies and Expression Analysis (LTEA) Assay for ATP-citrate lyase (ACLY) using HepaRG (AID 2283466). An outline of the steps: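 HepaRG, 48 h exposure, 8-pt half-log dilutions (top 100 uM), 0.5% DMSO. Readout: ACLY mRNA, TaqMan qRT-PCR, housekeeping-normalized (ACTB/GAPDH/POLR2A). Bidirectional curve fit vs DMSO.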

Read-out in test [5]: Peroxisomal acyl-coenzyme A oxidase 1 (ACOX1) gene, ACOX1 (gene 51)
As to the kind of experiment: LTEA_HepaRG_ACOX1: Life Technologies and Expression Analysis (LTEA) Assay for Peroxisomal acyl-coenzyme A oxidase 1 (ACOX1) gene using HepaRG (AID 2283467). An outline of the steps: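 Measured by qRT-PCR against three housekeeping genes: ACOX1 transcript change in human HepaRG cells after 48 h dosing. Concentrations ran up to 100 uM in half-log steps. Curves were fitted bidirectionally relative to 0.5% DMSO.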

Read-out in test [6]: Alkaline Phosphatase, Placental (ALPP) gene, ALPP (gene 250)
The test is described as follows: LTEA_HepaRG_ALPP: Life Technologies and Expression Analysis (LTEA) Assay for Alkaline Phosphatase, Placental (ALPP) gene using HepaRG (AID 2283468).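 As to AC50: differentiated human HepaRG liver cells in serum-free induction medium.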 Summed up:
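qRT-PCR readout of ALPP mRNA (Fluidigm TaqMan), normalized to ACTB/GAPDH/POLR2A, after 48 h chemical exposure of HepaRG cells; 8-point half-log series, top 100 uM, 0.5% DMSO vehicle. Bidirectional curve fit versus DMSO baseline.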

Read-out in test [7]: Bcl-2 (BAD) gene, BAD (gene 572)
The test is described as follows: LTEA_HepaRG_BAD: Life Technologies and Expression Analysis (LTEA) Assay for Bcl-2 (BAD) gene using HepaRG (AID 2283469). An outline of the steps: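 BAD transcript change, measured by qRT-PCR against three housekeeping genes and fitted in both directions relative to 0.5% DMSO, after 48 h chemical treatment of human HepaRG liver cells at concentrations up to 100 uM.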

Read-out in test [8]: Bcl-2 (BAX) gene, BAX (gene 581)
The test is described as follows: LTEA_HepaRG_BAX: Life Technologies and Expression Analysis (LTEA) Assay for Bcl-2 (BAX) gene using HepaRG (AID 2283470). An outline of the steps:
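Concentration-response endpoint fitted in both directions relative to 0.5% DMSO vehicle. Human HepaRG cultures receive test chemicals for 48 h at up to 100 uM; BAX mRNA is quantified by qRT-PCR against housekeeping genes.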

Read-out in test [9]: adenosine kinase (ADK) gene, ADK (gene 132)
As to the kind of experiment: LTEA_HepaRG_ADK: Life Technologies and Expression Analysis (LTEA) Assay for adenosine kinase (ADK) gene using HepaRG (AID 2283471). An outline of the steps: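 HepaRG (human liver), 48 h chemical exposure, 8-pt half-log series, top 100 uM, 0.5% DMSO vehicle. Readout: ADK mRNA by qRT-PCR vs housekeeping genes; bidirectional curve fit relative to DMSO baseline.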

Read-out in the next test: BCL2L11 (gene 10018)
As to the kind of experiment: LTEA_HepaRG_BCL2L11: Life Technologies and Expression Analysis (LTEA) Assay for Bcl-2 (BCL2L11) gene using HepaRG (AID 2283473). An outline of the steps: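 HepaRG, 48 h exposure, 8-pt half-log series from 100 uM in 0.5% DMSO, duplicates; qRT-PCR (Fluidigm TaqMan) for BCL2L11, housekeeping-normalized; bidirectional curve fit relative to DMSO baseline.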

Read-out in test [10]: Apolipoprotein A-V (APOA5) gene, APOA5 (gene 116519)
As to the kind of experiment: LTEA_HepaRG_APOA5: Life Technologies and Expression Analysis (LTEA) Assay for Apolipoprotein A-V (APOA5) gene using HepaRG (AID 2283474). An outline of the steps:
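HepaRG, 48 h chemical exposure in serum-free induction medium, 8-pt half-log series (top 100 uM), 0.5% DMSO vehicle, duplicates. Readout: APOA5 mRNA by qRT-PCR, housekeeping-normalized; bidirectional fit vs DMSO baseline.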

Read-out in test [11]: Apoptosis regulator Bcl-2 (Homo sapiens) (UniProt P10415)
The test is described as follows: LTEA_HepaRG_BCL2: Life Technologies and Expression Analysis (LTEA) Assay for Bcl-2 gene using HepaRG (AID 2283475). Summed up:
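Expression change of BCL2 mRNA in HepaRG after 48 h dosing, quantified by TaqMan qRT-PCR against three endogenous controls. Concentration-response used eight points up to 100 uM, vehicle 0.5% DMSO.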

Read-out in test [12]: Bcl-2 (BID) gene, BID (gene 637)
As to the kind of experiment: LTEA_HepaRG_BID: Life Technologies and Expression Analysis (LTEA) Assay for Bcl-2 (BID) gene using HepaRG (AID 2283476). An outline of the steps: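 Gain or loss of BID expression is fitted relative to 0.5% DMSO vehicle. Human HepaRG liver cells received a 48 h chemical exposure over an eight-point concentration range.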

Read-out in a further test: Caspase-3 (Homo sapiens) (UniProt P42574)
As to the kind of experiment: LTEA_HepaRG_CASP3: Life Technologies and Expression Analysis (LTEA) Assay for cysteine-aspartic acid protease (CASP3) using HepaRG (AID 2283477). An outline of the steps:
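HepaRG, 48 h exposure, 8 conc. (top 100 uM, half-log steps, duplicate), 0.5% DMSO vehicle; qRT-PCR of CASP3 transcript, housekeeping-normalised (ACTB/GAPDH/POLR2A); bidirectional curve fit vs DMSO baseline.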

Read-out in test [13]: cysteine-aspartic acid protease (CASP8), CASP8 (gene 841)
As to the kind of experiment: LTEA_HepaRG_CASP8: Life Technologies and Expression Analysis (LTEA) Assay for cysteine-aspartic acid protease (CASP8) using HepaRG (AID 2283480). Summed up: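 HepaRG, 48 h exposure, duplicate wells; 8 conc, half-log from 100 uM, 0.5% DMSO. Serum-free induction medium. CASP8 mRNA by TaqMan qRT-PCR, norm. ACTB/GAPDH/POLR2A; gain/loss fitted vs DMSO.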

Read-out in test [14]: Alpha-fetoprotein (AFP) gene, AFP (gene 174)
The test is described as follows: LTEA_HepaRG_AFP: Life Technologies and Expression Analysis (LTEA) Assay for Alpha-fetoprotein (AFP) gene using HepaRG (AID 2283472). Summed up:
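After a 48 h plating period, cells are moved to serum-free induction medium and dosed in duplicate (100 uM maximum, half-log dilutions, 0.5% DMSO) for another 48 h. Total RNA goes to TaqMan qRT-PCR; AFP signal is housekeeping-normalized.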

Read-out in test [15]: Cytochrome P450 (CYP24A1), CYP24A1 (gene 1591)
The test is described as follows: LTEA_HepaRG_CYP24A1: Life Technologies and Expression Analysis (LTEA) Assay for Cytochrome P450 (CYP24A1) using HepaRG (AID 2283478). Summed up:
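qRT-PCR read-out: CYP24A1 transcript levels normalized to three housekeeping genes, bidirectional curve fits against 0.5% DMSO baseline. Human HepaRG cells treated 48 h with chemicals at eight concentrations from 100 uM in half-log steps.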

Read-out in test [16]: Cytochrome P450 (CYP1A2), CYP1A2 (gene 1544)
The test is described as follows: LTEA_HepaRG_CYP1A2: Life Technologies and Expression Analysis (LTEA) Assay for Cytochrome P450 (CYP1A2) using HepaRG (AID 2283479). An outline of the steps: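 HepaRG, 48 h exposure, top 100 uM, half-log 8-pt, 0.5% DMSO vehicle, duplicates. Readout: TaqMan qRT-PCR of CYP1A2 mRNA, housekeeping-normalized (ACTB/GAPDH/POLR2A). Gain/loss fit relative to DMSO baseline.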

Read-out in test [17]: Cytochrome P450 (CYP2B6), CYP2B6 (gene 1555)
The test is described as follows: LTEA_HepaRG_CYP2B6: Life Technologies and Expression Analysis (LTEA) Assay for Cytochrome P450 (CYP2B6) using HepaRG (AID 2283481). Summed up:
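Read-out is CYP2B6 mRNA by TaqMan qRT-PCR, normalized to three housekeeping genes and fitted bidirectionally against 0.5% DMSO baseline. Human HepaRG cells received test chemicals for 48 h, top concentration 100 uM, half-log dilutions.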

Read-out in test [18]: Cytochrome P450 2C19 (Homo sapiens) (UniProt P33261)
As to the kind of experiment: LTEA_HepaRG_CYP2C19: Life Technologies and Expression Analysis (LTEA) Assay for CYP2C19 using HepaRG (AID 2283482). An outline of the steps:
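HepaRG, 48 h chemical exposure, 8-pt half-log series from 100 uM in 0.5% DMSO, duplicates. Readout: CYP2C19 mRNA by TaqMan qRT-PCR, housekeeping-normalized. Bidirectional fit vs DMSO baseline; phenobarbital 1mM as induction control.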

Activity calls are given as the source filed them. The calls were made as follows: active = hit-call score of the fitted dose curve at least 0.9, where 1 is the maximum; inactive = score below 0.9.

From PubChem BioAssay (EPA / NIEHS) come the findings set out here.

Sequence of Apoptosis regulator Bcl-2 (Homo sapiens) (P10415 whole entry, looked up): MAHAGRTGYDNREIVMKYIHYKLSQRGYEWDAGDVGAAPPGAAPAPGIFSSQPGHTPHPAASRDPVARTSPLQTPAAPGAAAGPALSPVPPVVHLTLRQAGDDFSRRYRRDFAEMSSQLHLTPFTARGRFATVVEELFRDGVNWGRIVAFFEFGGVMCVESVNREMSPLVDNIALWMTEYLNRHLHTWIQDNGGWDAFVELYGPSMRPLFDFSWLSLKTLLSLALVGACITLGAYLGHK
Sequence of Caspase-3 (Homo sapiens) (P42574 whole entry, looked up): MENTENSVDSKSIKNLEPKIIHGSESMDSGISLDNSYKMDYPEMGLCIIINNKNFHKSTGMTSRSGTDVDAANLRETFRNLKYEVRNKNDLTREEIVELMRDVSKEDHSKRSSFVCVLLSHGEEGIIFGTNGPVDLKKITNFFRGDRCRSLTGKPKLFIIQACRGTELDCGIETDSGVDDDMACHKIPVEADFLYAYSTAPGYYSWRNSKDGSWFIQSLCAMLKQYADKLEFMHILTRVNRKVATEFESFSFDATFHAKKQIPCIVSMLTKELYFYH
Sequence of Broad substrate specificity ATP-binding cassette transporter ABCG2 (Homo sapiens) (Q9UNQ0 whole entry, looked up): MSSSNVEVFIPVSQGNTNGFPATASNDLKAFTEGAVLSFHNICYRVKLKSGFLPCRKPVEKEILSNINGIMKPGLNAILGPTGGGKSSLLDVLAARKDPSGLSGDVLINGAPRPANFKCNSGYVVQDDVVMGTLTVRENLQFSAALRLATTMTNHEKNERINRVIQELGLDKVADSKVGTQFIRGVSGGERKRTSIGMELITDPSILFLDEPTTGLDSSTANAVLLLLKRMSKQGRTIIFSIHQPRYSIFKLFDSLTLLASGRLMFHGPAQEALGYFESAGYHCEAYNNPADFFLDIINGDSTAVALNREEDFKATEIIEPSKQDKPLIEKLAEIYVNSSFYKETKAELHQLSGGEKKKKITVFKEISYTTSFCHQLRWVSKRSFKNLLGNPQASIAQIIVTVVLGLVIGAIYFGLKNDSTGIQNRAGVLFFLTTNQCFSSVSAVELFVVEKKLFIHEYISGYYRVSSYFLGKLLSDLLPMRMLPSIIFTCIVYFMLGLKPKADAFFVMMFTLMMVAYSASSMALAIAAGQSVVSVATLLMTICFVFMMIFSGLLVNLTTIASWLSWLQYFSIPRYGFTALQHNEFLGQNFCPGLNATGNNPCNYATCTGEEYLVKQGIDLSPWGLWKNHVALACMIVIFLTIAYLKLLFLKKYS
Sequence of Cytochrome P450 2C19 (Homo sapiens) (P33261 whole entry, looked up): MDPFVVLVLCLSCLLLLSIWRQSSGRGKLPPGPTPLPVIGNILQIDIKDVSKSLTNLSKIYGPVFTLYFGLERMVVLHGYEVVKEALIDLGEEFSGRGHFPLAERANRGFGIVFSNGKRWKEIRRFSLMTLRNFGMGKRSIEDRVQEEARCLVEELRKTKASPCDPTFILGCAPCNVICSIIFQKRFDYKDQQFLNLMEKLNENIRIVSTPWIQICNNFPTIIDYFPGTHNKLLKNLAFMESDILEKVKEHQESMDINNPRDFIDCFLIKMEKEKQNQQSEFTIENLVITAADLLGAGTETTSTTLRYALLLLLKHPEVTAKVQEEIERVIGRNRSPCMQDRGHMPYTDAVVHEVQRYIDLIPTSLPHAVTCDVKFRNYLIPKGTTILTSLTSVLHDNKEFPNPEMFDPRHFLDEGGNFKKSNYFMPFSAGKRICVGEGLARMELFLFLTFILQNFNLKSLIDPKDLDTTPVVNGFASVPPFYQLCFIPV

Take `CCC(C)(C)C(=O)O[C@H]1C[C@@H](C)C=C2C=C[C@H](C)[C@H](CC[C@@H]3C[C@@H](O)CC(=O)O3)[C@H]21`: the AC50 in [1] was 50 µM (active); in test [4], 13.5 µM (active). Further, the result in test [2], in test [3], in test [5], in test [6], in test [7] and in test [8] was inactive. The outcome (in [9]; with BCL2L11 (gene 10018); in [10]; in test [11]; in [12]; with Caspase-3 (Homo sapiens)) was inactive. Moreover, the outcome in [13] was inactive.

As to `CCc1cc(SCc2sc(-c3ccc(C(F)(F)F)cc3)nc2CN2CCN(c3ccc(OC)cc3)CC2)ccc1OCC(=O)O`, the AC50 is 8.6 µM (active) in test [1]; 7.49 µM (active) in test [3]; 93.4 µM (active) in [4]; 92.7 µM (active) in test [5]; 6.34 µM (active) in test [6]; 87 µM (active) in test [7]. Also, the concentration at half-maximal activity (AC50) was 97.2 µM (active) in [8]; 90.9 µM (active) in test [9]; 7.69 µM (active) in test [14]; 89.4 µM (active) with BCL2L11 (gene 10018); 8.96 µM (active) in test [11]; 0.206 µM (active) in [12]. Besides, the AC50 was 15.8 µM (active) in [13], 7.48 µM (active) in test [17] and 7.52 µM (active) in [18]. The compound was called inactive (in test [10]; in the test with Caspase-3 (Homo sapiens); in test [15]; in [16]).

As for `Cc1ccc(O)cc1`, the compound was classed as inactive in test [1], in [2], in test [3], in test [4], in test [5] and in [6]. Moreover, the result (in test [7]; in [8]; in test [9]; with BCL2L11 (gene 10018); in [10]; in test [11]) was inactive. The outcome (in test [12]; with Caspase-3 (Homo sapiens); in [13]) was inactive.

For the compound `Nc1cccc(N)c1`, the compound was classed as inactive in [1], in test [3], in [4], in test [5], in [6] and in test [7]. The compound was called inactive (in test [8]; in test [9]; in test [14]; in the test with BCL2L11 (gene 10018); in [10]; in test [11]). For the same compound, the call (in [12]; with Caspase-3 (Homo sapiens); in [15]; in test [13]; in test [17]; in test [18]) was inactive. Also, the concentration at half-maximal activity (AC50) in [16] is 33 µM (active).
